The source of these data is PubChem BioAssay (NCI).

SMILES strings stand for the structures. Where “and” joins values, the source holds several entries; their conditions need not be identical. Identical values can stand only once. Compounds without any hit were thinned out: in the full panel of roughly 83,000, 20% have a hit.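 Interpretation: 100, growth as untreated; towards 0, rising growth inhibition; 0, no net growth; 0 to -100, cell death. Compounds scoring below 10 were considered active.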 Values without a mark were called inactive. Calls of active or inactive are those of the source.

Holding throughout (assay): NCI-60 one-dose screen, 48 h (100 = growth as untreated, 0 = no growth, -100 = all killed)
One assay concerns MOLT-4 leukemia. The following applies: 10 µM.
A further assay has as its system SR leukemia. Conditions: 10 µM.
The test system of a further assay is RPMI-8226 leukemia. The following applies: 10 µM.
For another assay, the system named is OVCAR-8 ovarian. The following applies: 10 µM.
The test system of a further assay is OVCAR-5 ovarian. The following applies: 10 µM.
For a further assay, the system named is OVCAR-4 ovarian. Conditions: 10 µM.
The next assay relates to SK-OV-3 ovarian. Conditions: 10 µM.
A further assay relates to IGROV1 ovarian. The following applies: 10 µM.
In a further assay the test system is OVCAR-3 ovarian. Conditions: 10 µM.
Another assay deals with HS 578T breast. Conditions: 10 µM.
Another assay relates to NCI/ADR-RES ovarian. Conditions: 10 µM.
In the next assay the test system is T-47D breast. The following applies: 10 µM.
For another assay, the system named is BT-549 breast. The following applies: 10 µM.
In another assay the test system is MDA-MB-435 melanoma. The following applies: 10 µM.
The subject of the next assay is SW-620 colon. The following applies: 10 µM.
The test system of the next assay is MCF7 breast. The following applies: 10 µM unless noted.
The next assay relates to HCT-116 colon. Conditions: 10 µM.
The test system of another assay is HCC-2998 colon. Conditions: 10 µM.
A further assay has as its system KM12 colon. Conditions: 10 µM.

On to `CC/C(=C/c1ccc(OC)cc1)[N+](=O)[O-]`, for which the growth was 3.8% (active) in the assay on MOLT-4 leukemia; 1.84% (active) in the assay with SR leukemia; -8.7% (active) in the assay on RPMI-8226 leukemia; 1.78% (active) in the assay on OVCAR-8 ovarian; 10.9% in the assay with OVCAR-5 ovarian; 62% in the assay with OVCAR-4 ovarian. Besides, the growth in the assay on SK-OV-3 ovarian is 104%; with IGROV1 ovarian, 11.7%; in the assay with OVCAR-3 ovarian, -54.6% (active); with HS 578T breast it was 90.2%; in the assay on NCI/ADR-RES ovarian it was 30.3%; in the assay on T-47D breast, -43.7% (active). Besides, the growth was -34.5% (active) in the assay on BT-549 breast; 15.1% in the assay on MDA-MB-435 melanoma; -76.8% (active) in the assay with SW-620 colon; -41.5% (active) in the assay with MCF7 breast; -81.3% (active) in the assay with HCT-116 colon; 85.1% with HCC-2998 colon. In addition, in the assay with KM12 colon, the growth was 33.8%.
On to `COc1cc2c(cc1OC)C13CCN4CC5=CCOC6CC(=O)N2C1C6C5CC43` (stereo not drawn), for which the growth is 109% and 86.6% with MOLT-4 leukemia; 82% in the assay on SR leukemia; 56.5% with RPMI-8226 leukemia; 99.7% and 113% in the assay on OVCAR-8 ovarian; 98.2% and 83.9% with OVCAR-5 ovarian; 113% and 102% with OVCAR-4 ovarian. Besides, the growth was 101% and 114% in the assay on SK-OV-3 ovarian; 106% in the assay with IGROV1 ovarian; 115% and 107% in the assay on OVCAR-3 ovarian; 114% and 96.4% with HS 578T breast; 116% and 66.9% with NCI/ADR-RES ovarian; 96.9% and 109% in the assay with T-47D breast. The growth in the assay with BT-549 breast is 90.3%; in the assay with MDA-MB-435 melanoma, 112% and 110%; with SW-620 colon it was 115% and 106%; with MCF7 breast, 94.8% and 98.6%; in the assay with HCT-116 colon it was 99.4% and 102%; with HCC-2998 colon, -56.9% (active). For the same molecule, the growth in the assay with KM12 colon was 101% and 100%.
As for `COc1cc(/C=C/[N+](=O)[O-])cc(OC)c1OC`, the growth in the assay on MOLT-4 leukemia was 8.23% (active); in the assay on SR leukemia, -17.7% (active); with RPMI-8226 leukemia, -27.6% (active); in the assay with OVCAR-8 ovarian, 1.78% (active); in the assay on OVCAR-5 ovarian it was 23%; in the assay on OVCAR-4 ovarian, 34.2%. In addition, the growth is 89.9% in the assay with SK-OV-3 ovarian; -22% (active) in the assay with IGROV1 ovarian; -30.9% (active) in the assay on OVCAR-3 ovarian; 8.36% (active) in the assay with HS 578T breast; 27.3% with NCI/ADR-RES ovarian; 13.1% in the assay on T-47D breast. Further, the growth in the assay with BT-549 breast was 40.6%; in the assay with MDA-MB-435 melanoma it was -22.4% (active); in the assay with SW-620 colon, -50.5% (active); in the assay on MCF7 breast, 6.55% (active); with HCT-116 colon it was -19.2% (active); with HCC-2998 colon, -19.9% (active). Besides, in the assay with KM12 colon, the growth was 18.2%.
With `CS(=N)(=O)CCC(N)C(=O)O` (stereo not drawn), the growth was 112% in the assay with MOLT-4 leukemia; 99.9% in the assay on SR leukemia; 107% in the assay on RPMI-8226 leukemia; 98% in the assay with OVCAR-8 ovarian; 85.3% in the assay on OVCAR-5 ovarian; 104% in the assay on OVCAR-4 ovarian. In addition, the growth in the assay on SK-OV-3 ovarian was 108%; with IGROV1 ovarian it was 87.5%; in the assay on OVCAR-3 ovarian it was 115%; in the assay on HS 578T breast, 104%; with NCI/ADR-RES ovarian, 100%; in the assay with T-47D breast, 111%. For the same molecule, the growth in the assay on BT-549 breast is 99.2%; in the assay with MDA-MB-435 melanoma it was 99.8%; in the assay on SW-620 colon, 103%; with MCF7 breast, 101%; in the assay on HCT-116 colon, 97.1%; with KM12 colon, 115%.
On to `COc1cc([N+](=O)[O-])c2ncccc2c1[N+](=O)[O-]`, for which the growth in the assay with MOLT-4 leukemia was 26%; in the assay with SR leukemia it was 25.7%; in the assay with RPMI-8226 leukemia, 45.8%; in the assay on OVCAR-8 ovarian, 69.8%; with OVCAR-5 ovarian it was 124%; in the assay on OVCAR-4 ovarian, 47.5%. Further, the growth is 91.5% with SK-OV-3 ovarian; 23.1% with IGROV1 ovarian; 58.1% in the assay on OVCAR-3 ovarian; 79.4% in the assay on HS 578T breast; 81.7% in the assay on NCI/ADR-RES ovarian; 50.9% in the assay on T-47D breast. The growth in the assay on BT-549 breast is 98.2%; in the assay with MDA-MB-435 melanoma, 44.8%; in the assay on SW-620 colon it was -61.5% (active); in the assay with MCF7 breast, 23.3%; with HCT-116 colon it was 14.4%; in the assay with HCC-2998 colon, 102%. For the same molecule, the growth in the assay with KM12 colon was 20.3%.
On to `Cn1c(O)c(N=O)c(=O)n(C)c1=O`, for which the growth in the assay with MOLT-4 leukemia was 101% and 99.9%; in the assay on SR leukemia, 103% and 80%; in the assay with RPMI-8226 leukemia, 110% and 92%; with OVCAR-8 ovarian, 99.6% and 111%; in the assay with OVCAR-5 ovarian it was 116% and 98.1%; in the assay on OVCAR-4 ovarian, 116% and 111%. Further, the growth is 108% and 104% in the assay with SK-OV-3 ovarian; 111% and 114% in the assay on IGROV1 ovarian; 101% and 94.8% with OVCAR-3 ovarian; 97.1% and 98.9% in the assay on HS 578T breast; 101% and 102% in the assay with NCI/ADR-RES ovarian; 101% and 97% in the assay on T-47D breast. For the same molecule, the growth is 109% and 99% in the assay with BT-549 breast; 113% and 93.3% with MDA-MB-435 melanoma; 97% and 98.9% in the assay on SW-620 colon; 104% and 97.2% in the assay on MCF7 breast; 113% and 97.3% with HCT-116 colon; 107% with HCC-2998 colon. Besides, the growth in the assay on KM12 colon was 102% and 98.6%.
